# Only some compounds are listed: those with a hit (about 0.43% of all), similar ones and a draw of the others.
# N370S GC: N370S glucocerebrosidase modulation, Gaucher chaperone candidate; P04062; N370S GC spleen homogenate, 4MU-glucoside fluorescence; Potency, µM (highest dose often 59.4 µM), for inactives: top-dose activity change, negative = inhibition, hits mostly inhibitors; 0.092% of 330,000 active; AID 2101;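 note: potency is the fitted concentration of half-maximal effect; 0% = full enzyme activity and -100% = no enzyme basal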
# GAA glycogen: alters human alpha-glucosidase cleavage of glycogen; Potency, µM (top dose mostly 76.4 µM), inactives show top-dose activity change, negative = inhibition, most hits filed as inhibitors; P10253; recombinant GAA, glycogen substrate, Amplex Red glucose oxidase fluorescence; 0.38% of 300,000 active;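 note: potency is the fitted concentration of half-maximal effect; 0% = full enzyme reaction and -100% = no-enzyme basal signal; the screen sought inhibitors and activators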
#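 Natural-substrate format: glycogen cleavage by 4 nM human enzyme, glucose read by Amplex Red coupling (Ex 573, Em 610 nm). Normalized to enzyme and no-enzyme controls.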
# GLA inh pH 4.5: alpha-galactosidase A (human) inhibition, pH 4.5. purified enzyme, 4-MU-alpha-Gal fluorescence, pH 4.5. activity change, negative = inhibition, % at 105 µM. 230,000 tested, under 10 active;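 note: 0% = full activity with enzyme and -100% = basal without enzyme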
# Target sequence (P06280 whole entry, looked up): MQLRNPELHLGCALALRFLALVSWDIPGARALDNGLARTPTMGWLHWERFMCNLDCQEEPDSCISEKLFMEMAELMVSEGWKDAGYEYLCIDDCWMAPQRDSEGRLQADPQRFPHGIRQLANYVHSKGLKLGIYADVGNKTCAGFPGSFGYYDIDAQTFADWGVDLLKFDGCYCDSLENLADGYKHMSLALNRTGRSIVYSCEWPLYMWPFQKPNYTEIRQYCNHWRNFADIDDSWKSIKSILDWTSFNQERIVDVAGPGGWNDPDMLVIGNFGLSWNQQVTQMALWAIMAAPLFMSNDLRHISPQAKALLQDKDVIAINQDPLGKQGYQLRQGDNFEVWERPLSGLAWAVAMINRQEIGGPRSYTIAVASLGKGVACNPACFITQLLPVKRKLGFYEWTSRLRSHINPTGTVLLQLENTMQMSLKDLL
# GAA inhib: blocks human lysosomal alpha-glucosidase; Potency, µM (series often up to 76.9 µM), for inactives: at the top dose activity change, negative = inhibition, actives largely listed as inhibitors; AID 1466; P10253; purified human GAA, 4-MU-alpha-glucoside fluorescence; 0.005% of 200,000 active;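 note: potency is the fitted concentration of half-maximal effect; plate controls were uninhibited enzyme wells for no effect and no-enzyme background for full effect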
#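 Read-out is 4-methylumbelliferone fluorescence (Ex 365/Em 440 nm) after NaOH/glycine stop at pH 10. Enzyme 4 nM, substrate 400 uM, pH 5.0 citrate buffer, 20 min room temperature; AC50 from Hill-equation concentration-response.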
# aGal spleen mod: inhibits or activates alpha-galactosidase in human spleen homogenate; P06280; human spleen homogenate, 4MU-alpha-Gal fluorescence, 40 min; Potency, µM (series often up to 80 µM), for the others: at the top dose activity change, negative = inhibition, actives largely listed as inhibitors; 0.008% of 240,000 active;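 note: potency is the fitted concentration of half-maximal effect; 0% = enzyme with vehicle and -100% = no enzyme basal signal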
#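 Fluorogenic readout (Ex 365/Em 440 nm) of 4-methylumbelliferone released from 1 mM 4-MU-alpha-galactoside by spleen homogenate, 40 min at 37C, pH 5.0. Data normalized to no-enzyme and enzyme controls; Hill-equation AC50 from compound titrations.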
# GAA spleen mod: inhibitors or activators of human alpha-glucosidase in spleen homogenate; P10253; human spleen homogenate, 4-MU-alpha-glucoside fluorescence; Potency, µM (top dose mostly 79.9 µM), for inactives: top-dose activity change, negative = inhibition, actives largely listed as inhibitors; 0.006% of 240,000 active;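 note: potency is the fitted concentration of half-maximal effect; 0% = enzyme with vehicle and -100% = no enzyme basal signal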
#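 AC50 values come from Hill-equation fits of concentration-response data, normalized to no-enzyme and full-activity controls. Enzyme source: 1 ug human spleen homogenate; 1 mM fluorogenic 4-MU glucoside, pH 5.0 citrate buffer, 37 C, 40 min.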
# * hit, by the source's call; ? = inconclusive; · = not tested or not shown; [ ] = dose if it differs, or a comment. Calls come from the whole dose curve; as a rule, active = well fitted curve in the direction sought with a large enough effect; inconclusive = small, poorly fitted or top-dose-only effect, or another doubt; inactive = no such curve, though single readings can be large; an effect the other way counts as inactive or inconclusive.
SMILES,N370S GC,GAA glycogen,GLA inh pH 4.5,GAA inhib,aGal spleen mod,GAA spleen mod
C(=N\N1CCN(C2c3ccccc3-c3ccccc32)CC1)/c1cccnc1,·,-19.8%,-2.4,-5.5%,-7.1%,-8.5%
Brc1csc(/C=N/Nc2nc3ccccc3s2)c1,9.1%,?,-7.5,-2.3%,1.2%,-1.7%
CC(C)(C)c1cc(CNC2CS(=O)(=O)C[C@@H]2O)cc(C(C)(C)C)c1O (some centres undefined),?,15.7µM*,-0.1,6.5%,10.0%,4.2%
Cc1cccc(C(=O)Oc2c(Sc3ccccc3)c(C)nn2C(C)(C)C)c1,·,8.0%[76.3 µM],·,·,·,·
C(=Nc1ccc(Nc2ccccc2)cc1)c1ccc2ccccc2c1,-5.9%,17.8µM*,-0.8,-4.6%,-9.1%,-3.1%
COc1ccc(S(=O)(=O)Nc2c(C(=O)O)[nH]c3ccc(OC)cc23)c(OC)c1,0.4%,?,·,·,·,·
Cc1ccc(/C=N/c2sc3c(c2C#N)CCC3)s1,6.0%,28µM*,-0.7,5.5%,-0.4%,-3.5%
COc1ccc(N2Nc3n[nH]c(N)c3N2)cc1,-23.6%,25.1µM*,-6.0,-10.6%,-7.2%,?
Cc1ccccc1N1C(=O)CC(N(O)c2ccccc2)C1=O (centres undefined),-12.2%,3.95µM*,4.4,-0.4%,-6.6%,-2.3%
CCOc1ccc(/C=C/c2nc(C#N)c(N3CCCCCC3)o2)cc1,·,-12.4%[76.3 µM],·,·,·,·
CN1CCN(C2Cc3ccccc3Sc3ccc(S)cc32)CC1 (centres undefined),12.6µM*,·,-12.7,·,-6.5%,-6.5%
CCCCC(C)/C=C(C)/C=C(\C)C(=O)NC1=CC(O)(/C=C/C=C/C=C/C(=O)NC2=C(O)CCC2=O)C2OC2C1=O (centres undefined),-14.4%,·,·,·,-11.4%,-0.7%
Cc1cc(Nc2ccccc2)n(-c2ccc(Br)cc2)n1,-14.8%,?,-0.9,-3.5%,-4.8%,-10.2%
CCOc1ccc(OCC)c(NC(=O)c2csc3c2CCCC3)c1,·,-15.9%[76.3 µM],·,·,·,·
C#CCCCO/N=C1/C[C@@H](O)[C@@H](O)[C@@H]2[C@@H]3C(=O)N(C4CCCCC4)C(=O)[C@H]3CC[C@@H]12,-8.0%[12.8 µM],·,·,·,1.6%[17.5 µM],-0.9%[17.4 µM]
O=C(NNC(=O)c1cccs1)c1ccco1,2.8%,3.6%,-2.2,?,19.0%,3.6%
Oc1ccc(Nc2nc(NCC3CCCO3)c3ccccc3n2)cc1 (centres undefined),-11.3%,?,-1.6,-2.7%,6.5%,1.0%
CC(=O)Nc1ccc(SCC(CC(C)C)N2CCN(C)CCC2=O)cc1 (centres undefined),-0.2%,·,·,·,3.2%,3.2%
Brc1ccc2nc(-c3ccncc3)c(NC3CCCC3)n2c1,-15.9%,9.92µM*,?,-14.0%,6.5%,1.9%
COC(=O)C1CSc2[nH]c(=O)sc2C1c1ccc(OC)c(OC)c1 (centres undefined),-5.1%,17.8µM*,5.5,10.0%,2.2%,-5.6%
COc1ccccc1N(O)C1CC(=O)N(c2ccc(F)cc2)C1=O (centres undefined),-5.2%,17.8µM*,10.2,2.2%,2.3%,-5.1%
CC[C@H](C)[C@H](NC(=O)[C@H](Cc1ccccc1)NC(=O)[C@H](CC(C)C)NC(=O)[C@H](CCSC)NC(=O)[C@H](CCC(=O)O)NC(=O)[C@H](CCC(=O)O)NC(=O)[C@H](CC(=O)O)NC(=O)[C@H](CO)NC(=O)[C@@H]1CCCN1C(=O)[C@H](CCCCN)NC(=O)[C@@H](N)[C@@H](C)O)C(=O)N[C@@H](Cc1ccc(O)cc1)C(=O)NCC(=O)N[C@@H](Cc1cnc[nH]1)C(=O)N[C@@H](Cc1ccc(O)cc1)C(=O)N[C@@H](CCCCN)C(=O)N[C@@H](CCC(N)=O)C(=O)N[C@@H](C)C(=O)N[C@H](C(=O)N[C@H](C(=O)NCC(=O)N[C@@H](CC(=O)O)C(=O)N[C@H](C(=O)N[C@@H](CC(N)=O)C(=O)N[C@H](C(=O)N[C@@H](CCC(=O)O)C(=O)N[C@@H](CCCNC(=N)N)C(=O)N1CCC[C@H]1C(=O)NCC(=O)N[C@@H](CCSC)C(=O)N[C@@H](CC(C)C)C(=O)N[C@@H](CC(=O)O)C(=O)N[C@@H](Cc1ccccc1)C(=O)N[C@H](C(=O)O)[C@@H](C)O)[C@@H](C)O)[C@@H](C)CC)C(C)C)[C@@H](C)O,-1.6%,·,·,·,-14.2%,1.1%
O=C1OC(N2C(=O)CC[C@H]2C(=O)Nc2ccc(F)c(F)c2)c2ccccc21 (some centres undefined),2.3%,-23.5%[76.3 µM],·,·,·,·
CO[C@@H]1COC(=O)[C@@H](C)COC(=O)[C@@H](C)NC(=O)C/C=C\[C@@H]1C,6.3%[12.8 µM],·,·,·,28.3%[17.5 µM],2.4%[17.4 µM]
O=c1cnc2cncnc2n1Cc1ccc(F)cc1,0.2%,·,·,·,1.2%,-8.5%
SMILES,N370S GC,GAA glycogen,GLA inh pH 4.5,GAA inhib,aGal spleen mod,GAA spleen mod
COc1cc(-c2nnc(SCc3cc(=O)oc4cc(O)c(O)cc34)o2)cc(OC)c1OC,-20.9%,15.8µM*,-0.5,-5.6%,8.0%,-21.1%
CC/C(=C\C(=O)c1ccncc1)Nc1ccc(O)cc1,3.4%[2.35 µM],44.7µM*,-13.9,-8.0%,8.8%,-8.2%
Cc1c(NS(=O)(=O)c2ccccc2)cc(C(C)C)c(O)c1S(=O)(=O)c1ccc(Cl)cc1,·,11.2µM*,·,·,·,·
C=CCn1c2ccccc2c2nnc(SCC(N)=O)nc21,-13.6%,-13.6%,·,·,·,·
CCNC(=S)N/N=C(\C)c1ccc2ccccc2c1OC(F)F,-12.9%,50.1µM*,-1.9,3.2%,1.5%,4.4%
C=CCCN(C(C)C(=O)OC)S(=O)(=O)c1ccccc1Br (centres undefined),-12.3%,·,·,·,-5.6%,-10.7%
CSCC[C@H](N)C(=O)N[C@@H](CCCN=C(N)N)C(=O)N[C@@H](Cc1ccccc1)C(=O)N[C@@H](Cc1ccccc1)C(=O)N[C@H](C(=O)O)C(C)C,-8.2%,·,·,·,-5.4%,0.4%
Cc1ccc(N=Nc2c(N)n[nH]c2N)cc1,0.6%,?,·,·,·,·
CC(C)c1ccc(Nc2c(-c3ccccn3)nc3ccccn23)cc1,·,5.62µM*,·,·,·,·
O=C(NCc1ccccn1)C(=O)NN=C1CCCCCCC1,9.4%,31.6µM*,-5.5[21.1 µM],-7.7%,2.4%,1.6%
c1ccc(CNc2nc(-c3ccccc3)nc3ccccc23)cc1,?,-12.1%[76.3 µM],·,·,·,·
CC1N(C)c2cccc3cccc(c23)N1C,1.0%,12.5µM*,2.6,4.5%,9.2%,4.0%
Oc1ccc(Br)cc1C=Nc1cccn2cc(-c3ccccc3)nc12,4.47µM*,?,8.5,10.9%,-10.0%,-1.6%
COC(=O)C=P(c1ccccc1)(c1ccccc1)c1ccccc1,5.0%,·,-3.1,·,5.2%,-0.6%
CN(C)c1ccc(-c2cc(NCc3cccnc3)ncn2)cc1,25.4%,·,?,·,?,22.9%
CCCCc1nc2c(c3c1C[C@H](C)OC3)CN(C(=O)N[C@H](C(=O)OC)C(C)C)CC2,-5.2%[12.8 µM],·,-2.4,·,5.3%[17.5 µM],2.1%[17.4 µM]

# Screening data as filed in PubChem BioAssay.
